Source: PubChem BioAssay (Tox21)
Values joined by “and” are separate entries in the source; they are usually repeats but may differ in a detail not shown here. Equal values may be shown once. Inconclusive results are not listed. Where a structure was tested more than once in an assay, its records may differ in their call. Active and inactive are the calls of the source. Unless noted, calls come from the whole dose curve; as a rule, active = well fitted curve in the direction sought with a large enough effect in the repeat runs; inconclusive = weak or mixed curves; inactive = no such curve, though single readings can be large; an effect the other way counts as inactive or inconclusive.

How the values were obtained:
[1] = qHTS assay to identify small molecule phospholipidosis (PLD) inducers (AID 1259344; active = well fitted curve in the direction sought with a large enough effect; an effect the other way counts as inactive or inconclusive)
Outline: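 HepG2 cells on collagen I, attached 4 h at 37 C, were co-treated with compound and LipidTOX Red dye for 24 h at 37 C, then fixed with paraformaldehyde plus Hoechst 33342 and imaged by high-content microscopy for phospholipid accumulation.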

[2] = qHTS assay to identify small molecule HDAC inhibitors (AID 1259364); note: top concentration of the series differs between compounds; nearly all actives have a fitted effect of over 45% in size
Outline: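 Homogeneous cell-based luminescent assay of endogenous class I/II HDAC activity; HCT-116 cells, 2 h compound exposure, 30 min HDAC-Glo development at RT.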

[3] = qHTS assay to identify small molecule HDAC inhibitors - cell viability counter screen (AID 1259365); note: series mostly up to about 92 µM; nearly all actives have a fitted effect of over 50% in size
Outline: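 Wild-type HCT-116 cells were seeded at 1,500 per well, incubated overnight at 37 C, then exposed to compounds in DMSO for 2hr. Viability was read by CellTiter-Glo luminescence after 30min at room temperature.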

[4] = qHTS assay to identify small molecule agonists of the sonic hedgehog signaling (Shh) pathway - cell viability counter screen (AID 1259366); note: nearly all actives have a fitted effect of over 50% in size
Outline: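 NIH/3T3-derived 3T3 Gli1-Luc cells (stable Gli1-responsive firefly luciferase reporter) were seeded, rested 4 hr at 37 C/5% CO2, then exposed to compounds in DMSO for 24 hr; viability was read by CellTiter-Fluor fluorescence in the same wells.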

[5] = qHTS assay to identify small molecule antagonists of the sonic hedgehog signaling (Shh) pathway - cell viability counter screen (AID 1259367); note: nearly all actives have a fitted effect of over 55% in size
Outline: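 NIH/3T3-derived Gli1-Luc reporter cells (2,000 per well) rested 4 hr at 37 C, then received DMSO compounds plus conditioned medium. After 23 hr of treatment, CellTiter-Fluor was added for 1 hr at 37C and fluorescence read.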

[6] = qHTS assay to identify small molecule agonists of the sonic hedgehog signaling (Shh) pathway (AID 1259368; calls by dose curve; note: series mostly up to about 92 µM; nearly all actives have a fitted effect of over 15% in size)
Outline: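 Steps: seed 3T3 Gli1-Luc cells, incubate 4 hr at 37 C, pin-transfer compounds in DMSO alongside a positive control, incubate 24 hr, add luciferase detection reagent, wait 30 min at room temperature, read luminescence.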

[7] = qHTS assay to identify small molecule antagonists of the sonic hedgehog signaling (Shh) pathway (AID 1259369; calls by dose curve; note: nearly all actives have a fitted effect of over 45% in size; note: potency is the fitted concentration of half-maximal effect)
Outline: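 Inhibition of Shh signalling is measured as reduced Gli1-response-element firefly luciferase output in an NIH/3T3-derived stable reporter clone stimulated with conditioned medium for 24hr.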

[8] = target: Estrogen receptor beta (Homo sapiens) (UniProt Q92731); experiment: qHTS assay to identify small molecule agonists of the estrogen receptor beta (ER-beta) signaling pathway (AID 1259377; active = well fitted activation curve with a large enough effect in the signal ratio in the repeat runs, not every such curve was filed as active; the % refers to the signal ratio)
Estrogen receptor beta (Homo sapiens), sequence (Q92731 whole entry, looked up): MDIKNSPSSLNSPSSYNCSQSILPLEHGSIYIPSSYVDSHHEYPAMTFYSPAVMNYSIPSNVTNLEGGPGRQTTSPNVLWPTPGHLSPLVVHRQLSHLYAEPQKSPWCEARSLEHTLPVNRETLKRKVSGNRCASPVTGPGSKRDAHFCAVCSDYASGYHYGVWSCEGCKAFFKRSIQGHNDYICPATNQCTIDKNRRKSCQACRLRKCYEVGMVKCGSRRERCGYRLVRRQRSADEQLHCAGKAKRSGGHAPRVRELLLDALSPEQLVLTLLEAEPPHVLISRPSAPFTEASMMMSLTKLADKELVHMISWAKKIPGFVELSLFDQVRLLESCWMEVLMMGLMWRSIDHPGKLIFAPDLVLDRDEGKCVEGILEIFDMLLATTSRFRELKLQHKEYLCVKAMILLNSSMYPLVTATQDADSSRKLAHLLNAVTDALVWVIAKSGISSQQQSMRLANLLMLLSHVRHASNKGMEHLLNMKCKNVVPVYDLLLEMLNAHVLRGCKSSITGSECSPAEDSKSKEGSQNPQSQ
Outline: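 ER-beta-UAS-bla HEK293T (GripTite) cells carrying a UAS-driven beta-lactamase reporter, in medium with 2% charcoal-stripped FBS, were exposed to compounds for 16 hr at 37C; LiveBLAzer B/G FRET substrate was then added and fluorescence read after 2 hours at room temperature.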

[9] = target: Estrogen receptor beta (Homo sapiens) (UniProt Q92731); experiment: qHTS assay to identify small molecule antagonists of the estrogen receptor beta (ER-beta) signaling pathway (AID 1259378; active = well fitted inhibition curve with a large enough effect in the signal ratio in the repeat runs, not every such curve was filed as active; the % refers to the signal ratio; note: potency is the fitted concentration of half-maximal effect)
Outline: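 ER-beta-UAS-bla HEK293T (GripTite) cells in 2% charcoal-stripped FBS medium were preincubated 6 hr at 37C, dosed with compound, then stimulated with 1 nM E2 (final) for 16 hr; beta-lactamase reporter read by B/G FRET fluorescence after 2 hr substrate loading.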

[10] = target: Estrogen receptor (Homo sapiens) (UniProt P03372); experiment: qHTS assay to identify small molecule antagonists of the estrogen receptor alpha (ER-alpha) signaling pathway using the BG1 cell line in the presence of 0.1 nM 17-beta-estradiol (AID 1259244); note: nearly all actives have a fitted effect of over 50% in size
Estrogen receptor (Homo sapiens), sequence (P03372 whole entry, looked up): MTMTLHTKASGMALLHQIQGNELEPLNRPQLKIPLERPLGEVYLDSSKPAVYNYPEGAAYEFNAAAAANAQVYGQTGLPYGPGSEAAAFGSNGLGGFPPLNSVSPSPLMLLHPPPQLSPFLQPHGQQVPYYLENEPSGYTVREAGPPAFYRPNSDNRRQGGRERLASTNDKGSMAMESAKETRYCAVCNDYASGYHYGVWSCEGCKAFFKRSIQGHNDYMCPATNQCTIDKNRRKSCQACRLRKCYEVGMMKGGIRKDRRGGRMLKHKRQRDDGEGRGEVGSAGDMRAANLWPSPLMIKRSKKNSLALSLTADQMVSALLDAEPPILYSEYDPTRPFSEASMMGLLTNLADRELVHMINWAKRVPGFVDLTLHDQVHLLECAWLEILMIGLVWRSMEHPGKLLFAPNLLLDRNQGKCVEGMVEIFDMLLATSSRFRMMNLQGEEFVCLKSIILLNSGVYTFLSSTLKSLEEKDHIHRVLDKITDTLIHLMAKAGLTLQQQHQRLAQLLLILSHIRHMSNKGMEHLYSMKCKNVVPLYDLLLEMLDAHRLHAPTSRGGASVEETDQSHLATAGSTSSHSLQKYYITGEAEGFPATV
Outline: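 After 5 days in hormone-depleted medium (charcoal-stripped serum, no phenol red), VM7Luc4E2 cells were seeded, incubated 24 h, then co-treated with compound and 0.1 nM (final) estradiol for 22 h before luminescence detection.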
% is set by controls: 0 for no effect and ±100 for the full control effect.

CC1=CC(=O)NS(=O)(=O)O1
inactive: outcome [1] | Potency [2] | outcome [3] | Potency [4] | Potency [5] | outcome [6] | Potency [7] | Potency [8] | Potency [9]

CCCCN(CCCC)CCCC
inactive: Potency [10] | Potency [2] | Potency [4] | Potency [5] | outcome [6] | Potency [7] | Potency [8] | Potency [9]

CCOC(=O)NNc1nncc2ccccc12
inactive: Potency [10] | PLD induction [1] -1.23% [at 7.66 µM] | Potency [2] | Potency [4] | Potency [5] | outcome [6] | Potency [7]

CCCCC(CC)COC(=O)C(C#N)=C(c1ccccc1)c1ccccc1 (centres undefined)
inactive: outcome [1] | Potency [2] | outcome [3] | Potency [4] | Potency [5] | outcome [6] | Potency [7] | Potency [8]
active: Potency [9] 19.3 µM

CC(=O)Nc1cccc(O)c1
inactive: outcome [1] | Potency [2] | outcome [3] | Potency [4] | Potency [5] | outcome [6] | Potency [7] | Potency [8] | Potency [9]

COc1ccc(Cl)cc1C(=O)NCCc1ccc(S(=O)(=O)NC(=O)NC2CCCCC2)cc1
inactive: outcome [1] | Potency [2] | outcome [3] | Potency [4] | Potency [5] | outcome [6] | Potency [7] | Potency [8] | Potency [9]

O=C(O)CCCC[C@@H]1SC[C@@H]2NC(=O)N[C@@H]21
inactive: Potency [10] | outcome [1] | Potency [2] | outcome [3] | Potency [4] | Potency [5] | outcome [6] | Potency [7] | Potency [8] | Potency [9]

CC(=O)Nc1ccccc1
inactive: Potency [10] | outcome [1] | Potency [2] | Potency [4] | Potency [5] | outcome [6] | Potency [7] | Potency [8] | Potency [9]

C=CCOC(=O)c1ccccc1C(=O)OCC=C
inactive: Potency [10] | Potency [2] | Potency [4] | Potency [5] | outcome [6] | Potency [7]

CC(c1cc2ccccc2s1)N(O)C(N)=O (centres undefined)
inactive: Potency [10] | outcome [1] | Potency [2] | outcome [3] | Potency [4] | Potency [5] | outcome [6] | Potency [7] | Potency [8] | Potency [9]

CC1=CCC2CC1C2(C)C (centres undefined)
inactive: outcome [1] | Potency [2] | outcome [3] | Potency [4] | Potency [5] | outcome [6] | Potency [7] | Potency [8] | Potency [9]

O=C1CCC(N2C(=O)c3ccccc3C2=O)C(=O)N1 (centres undefined)
inactive: outcome [1] | Potency [2] | outcome [3] | Potency [4] | Potency [5] | outcome [6] | Potency [7] | Potency [8] | Potency [9]

CC[C@H](C)C(=O)O[C@H]1C[C@@H](C)C=C2C=C[C@H](C)[C@H](CC[C@@H]3C[C@@H](O)CC(=O)O3)[C@H]21
inactive: outcome [1] | Potency [2] | outcome [3] | Potency [4] | Potency [5] | outcome [6] | Potency [8]

CCCCCCOCCO
inactive: Potency [2] | outcome [3] | Potency [4] | Potency [5] | outcome [6] | Potency [7] | Potency [8] | Potency [9]

COc1cc(Cc2cnc(N)nc2N)cc(OC)c1OC
inactive: outcome [1] | Potency [2] | outcome [3] | Potency [4] | Potency [5] | outcome [6] | Potency [7] | Potency [8] | Potency [9]

Cc1occc(=O)c1O
inactive: Potency [2] | outcome [3] | Potency [4] | Potency [5] | outcome [6] | Potency [7]

C/C=C1/CC2C=CC1C2 (centres undefined)
inactive: Potency [2] | outcome [3] | Potency [4] | Potency [5] | outcome [6] | Potency [7]

CC(=O)OCC(=O)[C@@]12N=C(C)O[C@@H]1C[C@H]1[C@@H]3CCC4=CC(=O)C=C[C@]4(C)[C@H]3[C@@H](O)C[C@@]12C
inactive: outcome [1] | Potency [2] | outcome [3] | Potency [4] | Potency [5] | outcome [6] | Potency [7] | Potency [8] | Potency [9]

O=c1[nH]c(=O)n([C@H]2CCCO2)cc1F
inactive: outcome [1] | Potency [2] | outcome [3] | Potency [4] | Potency [5] | outcome [6] | Potency [7] | Potency [9]

Nc1ccccc1[N+](=O)[O-]
inactive: Potency [2] | outcome [3] | Potency [4] | Potency [5] | outcome [6] | Potency [7] | Potency [8] | Potency [9]

CCN(CC)CCCC(C)Nc1ccnc2cc(Cl)ccc12 (centres undefined)
active: Potency [7] 5.8 µM
inactive: outcome [1] | activity change, negative = inhibition [2] 5.21% [at 8.39 µM] and -11.7% [at 19 µM] | activity change, negative = cytotoxicity [3] 1.29% [at 8.39 µM] and -0.194% [at 19 µM] | viability change, negative = cytotoxic [4] 4.99% [at 8.39 µM] and -9.75% [at 19 µM] | viability change, negative = cytotoxic [5] -9.15% [at 8.39 µM] and -19.2% [at 19 µM] | activity change, negative = inhibition [7] -20.4% [at 8.39 µM] | activation [8] 1.76% [at 8.39 µM] and 0.415% [at 19 µM] | activity, negative = inhibition [9] -11.4% [at 8.39 µM]

CCCC(C)=O
inactive: Potency [2] | outcome [3] | Potency [4] | Potency [5] | outcome [6] | Potency [7]

C=CCNC(N)=S
inactive: outcome [1] | Potency [2] | outcome [3] | Potency [4] | Potency [5] | outcome [6] | Potency [7] | Potency [8] | Potency [9]

CCCCC(CC)COC(=O)CS (centres undefined)
inactive: Potency [2] | outcome [3] | Potency [4] | Potency [5] | outcome [6] | Potency [7]

COc1ccc(Nc2ccccc2)c(C)c1
inactive: Potency [2] | outcome [3] | Potency [4] | Potency [5] | outcome [6] | Potency [7]

C[C@H]1C[C@H]2[C@@H]3CCC4=CC(=O)C=C[C@]4(C)[C@@]3(F)[C@@H](O)C[C@]2(C)[C@@]1(O)C(=O)CO
inactive: outcome [1] | Potency [2] | Potency [4] | Potency [5] | outcome [6] | Potency [7]

Oc1cccc2ccccc12
inactive: Potency [2] | outcome [3] | Potency [4] | Potency [5] | outcome [6] | Potency [8]
active: Potency [7] 6.28 µM and 15.4 µM
